Most compounds without a hit are left out; they make up all but 5% or so of the library.
CHT block: human CHT choline transport inhibition. Q9GZV3. CHT-expressing cells, membrane potential dye, choline response; hits give low values. B-score at 10 µM. 310,000 tested, 0.86% active. AID 488975;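 active means B-score over 3 SD under the library average, and starting fluorescence ratio not unusually high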;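 further: choline stimulus applied at its EC90 after an EC20 pre-addition; B-score computed on integrated fluorescence ratio after choline addition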
AI-2 QS mod: Vibrio harveyi AI-2 quorum sensing modulation; Vibrio harveyi JMH597 AI-2 luminescence/OD600 ratio, 9 h; hits give low values; strain lacks LuxN and CqsS sensors; 0 = neutral-control median; activity change, % at 7.5 µM; 300,000 tested, 0.4% active; in the data active means activity change below about -75%, passing the limit was not always enough;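 further: luminescence divided by OD600 gain over 9 h not by final OD600 alone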
CHT PAM: allosterically activates the human high affinity choline transporter | CHT-expressing cells, membrane potential dye, choline EC20; hits give high values; LV-AA mutant CHT in HEK293 cells | B-score at 10 µM | 310,000 tested, 0.49% active;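 active means initial fluorescence not abnormally high and integrated response B-score, plate-corrected, over 3 SD above library mean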
ALR H2O2 inh: human ALR oxidase inhibition via reduced H2O2; inhibition, % (test concentration not listed); P55789; 290,000 tested, 3.8% active; purified ALR, DTT oxidation, H2O2 HRP-luminol luminescence;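 active means mean replicate inhibition above about 79%, with every replicate also reaching it, limit read from the data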
Target sequence (P55789 whole entry, looked up): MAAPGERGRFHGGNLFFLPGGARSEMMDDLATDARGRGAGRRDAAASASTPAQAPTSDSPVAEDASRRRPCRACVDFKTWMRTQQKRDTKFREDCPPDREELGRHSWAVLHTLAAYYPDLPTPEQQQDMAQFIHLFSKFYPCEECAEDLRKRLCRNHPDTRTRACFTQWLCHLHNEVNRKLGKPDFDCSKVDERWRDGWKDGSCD
PREPL inhibitor: inhibitors of human prolyl oligopeptidase-like enzyme PREPL. AID 2751. inhibition, % at 5.96 µM. 320,000 tested, 0.68% active. recombinant PREPL, fluorescence polarization activity-based probe; in the data active means inhibition above about 43%;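 further: 0% = enzyme with DMSO and 100% = wells lacking enzyme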
The depositor's hits bear a star.

Results for CC(C)CNC(=O)C(=O)N/N=C/c1cccs1 ?
CHT block: inactive; AI-2 QS mod: 5; CHT PAM: inactive; ALR H2O2 inh: 82*; PREPL inhibitor: 5

Results for S=c1[nH]nc(C2CCCCC2)n1/N=C/c1cccc(Br)c1 ?
CHT block: inactive; AI-2 QS mod: -6; CHT PAM: inactive; PREPL inhibitor: -1

Results for CC1CCN(C(=O)CSc2nc3ccccc3s2)CC1 ?
CHT block: inactive; AI-2 QS mod: -33; CHT PAM: inactive; ALR H2O2 inh: 99*; PREPL inhibitor: 0

How did COCCC(=O)N1CCC(Oc2ccc(C(=O)NC3CCCCC3)cc2)CC1 do in these assays?
CHT block: inactive; AI-2 QS mod: 13; CHT PAM: inactive; ALR H2O2 inh: -2; PREPL inhibitor: 12

How did Cc1ccc(S(=O)(=O)Nc2cccc3c2O[C@H](CN(C)Cc2ccccc2)[C@@H](C)CN([C@H](C)CO)C3=O)cc1 do in these assays?
ALR H2O2 inh: -8; PREPL inhibitor: 24

What do the screens show for `COc1cccc(C(=O)NCCC(=O)NCc2cc(=O)n(C)c(=O)n2C)c1`?
CHT block: inactive; AI-2 QS mod: 16; CHT PAM: inactive; ALR H2O2 inh: -2; PREPL inhibitor: -7

Results for C[C@H](NC(=O)c1nc[nH]c1C(=O)N1CCc2ccccc2C1)C(=O)OCc1ccccc1 ?
CHT block: inactive; AI-2 QS mod: 13; CHT PAM: inactive; ALR H2O2 inh: -1; PREPL inhibitor: -4

How did CC1(c2ccc(OC(F)F)cc2)NC(=O)N(CC(=O)NCCC2=CCCCC2)C1=O (stereo not given) do in these assays?
ALR H2O2 inh: -1; PREPL inhibitor: 0

Results for Cc1ccc(OCC(=O)N/N=C\c2ccc(O)cc2)c([N+](=O)[O-])c1 ?
CHT block: inactive; AI-2 QS mod: 11; CHT PAM: inactive; ALR H2O2 inh: 87*; PREPL inhibitor: 7

What do the screens show for `CCN(CC)C(=O)CSc1nnc(-c2ccccc2)c(-c2ccccc2)n1`?
CHT block: inactive; AI-2 QS mod: 18; CHT PAM: inactive; ALR H2O2 inh: 9; PREPL inhibitor: 16

What do the screens show for `Cc1cc(Nc2ccccc2)n(-c2ccc(C(=O)O)cc2)n1`?
CHT block: inactive; AI-2 QS mod: 3; CHT PAM: inactive; ALR H2O2 inh: 99*; PREPL inhibitor: 9

Results for COc1ccc(OC)c(/C=N/N(C)c2ccccc2)c1 ?
CHT block: inactive; AI-2 QS mod: 25; CHT PAM: inactive; ALR H2O2 inh: 99*; PREPL inhibitor: 19

Results for Cc1cccc(N2CCN(C(=O)CCn3c(=O)[nH]c4ccsc4c3=O)CC2C)c1 (stereo not given) ?
CHT block: inactive; AI-2 QS mod: 20; CHT PAM: inactive; ALR H2O2 inh: 99*; PREPL inhibitor: -2

How did O=C(NCCCC(NC(=O)OCc1ccccc1)C(=O)O)OCc1ccccc1 (stereo not given) do in these assays?
CHT block: inactive; AI-2 QS mod: 17; CHT PAM: inactive; ALR H2O2 inh: 25; PREPL inhibitor: -3

What do the screens show for `COc1ccc(C(=O)N2CCN=C2SCc2cccnc2)c(OC)c1`?
CHT block: inactive; AI-2 QS mod: 28; CHT PAM: inactive; ALR H2O2 inh: 100*; PREPL inhibitor: -3

Results for Cc1cccc(N2CCN(C(=O)C3CCN(S(=O)(=O)N4CCOCC4)CC3)CC2C)c1 (stereo not given) ?
CHT block: inactive; AI-2 QS mod: 34; CHT PAM: inactive; ALR H2O2 inh: 33; PREPL inhibitor: 12

What do the screens show for `O=C(CSc1ncn[nH]1)CSc1ncn[nH]1`?
CHT block: inactive; AI-2 QS mod: 40; CHT PAM: inactive; ALR H2O2 inh: 94*; PREPL inhibitor: 5

How did COc1ccccc1N1CCN(C(CNS(=O)(=O)c2cccs2)c2cccnc2)CC1 (stereo not given) do in these assays?
CHT block: inactive; AI-2 QS mod: 17; CHT PAM: inactive; ALR H2O2 inh: 47; PREPL inhibitor: 11

What do the screens show for `COC(=O)[C@]1(C)N[C@H](CN(C)S(=O)(=O)c2ccc(F)cc2)[C@@H]2C(=O)N(C)C(=O)[C@@H]21`?
PREPL inhibitor: 8

What do the screens show for `CCOC(=O)c1ccc(NC(=O)CSc2nccn2C)cc1`?
CHT block: inactive; AI-2 QS mod: 49; CHT PAM: inactive; ALR H2O2 inh: 99*; PREPL inhibitor: -4

Results for CCOC(=O)/C(C#N)=C/c1c(N2CCN(Cc3ccc4c(c3)OCO4)CC2)nc2c(C)cccn2c1=O ?
CHT block: inactive; AI-2 QS mod: 32; CHT PAM: inactive; ALR H2O2 inh: -33; PREPL inhibitor: 5

Screens (PubChem BioAssay)
